Laboratory results taken from PubChem BioAssay AID1246 (Columbia University Molecular Screening Center, 2008).
Screen size: about 120,000 compounds; about 840 (0.7%) were called active.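 How the source made its calls: active means inhibition above the batch mean plus 3 SD, and confirmed as a hit on visual image review (cut at about 43% in these data); inconclusive means passes the inhibition cutoff but fails visual image review; inactive means the rest.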 For the sample, actives were picked, then their nearest neighbours and some compounds at random.

Assay: E-selectin induction blockers in HUVEC – imaging, immunofluorescence, high content, primary screen (AID 1246);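 further: 0% = TNF-stimulated DMSO wells and 100% = unstimulated control wells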
Settings: HUVEC TNFa-induced E-selectin immunofluorescence, at 2 µM, active compounds read high

inhibition, inactive:
CNC(=O)COC(=O)c1cc(-c2ccc(OC)cc2)nc2ccccc12 -50.4%
CCN1C(=O)/C(=c2\s/c(=C3\Sc4ccccc4N3C)c(=O)n2C)N(C)C1=S -4.14%
CC(=O)Oc1cccc(N2C(=O)CC(Nc3ccc(N4CCOCC4)cc3)C2=O)c1 (stereo not given) -16.6%
CN1CCN(c2ccc(NC(=O)COc3ccc(Cl)cc3Cl)cc2)CC1 3.16%
O=C(CC12CC3CC(CC(C3)C1)C2)NCc1ccco1 23.1%
Cc1ccnc(NC(=O)CCCOc2ccccc2)c1 4.53%
CCc1ccc(NC(=O)Cn2nc(C)c([N+](=O)[O-])c2C)cc1 24.3%
COc1ccccc1CNC(=O)C1Cc2ccccc2C(=O)O1 (stereo not given) -3.67%
CCCOc1ccc(C(=O)NCCc2ccccc2)cc1 -42.2%
O=C(Nc1cccc(F)c1)N1C2CCC1CC(O)(c1cccnc1)C2 (stereo not given) -22.6%
CN(C)C(=O)c1nc2ccc(Cl)cn2c1CN1CCN(c2ncccn2)CC1 -15.7%
O=C(CSc1nnc(-c2ccco2)n1Cc1ccccc1)NC(=O)NCc1ccco1 -1.5%
Cc1cc(C)c(C#N)c(SCC(=O)Nc2ccccc2)n1 -29.3%
C=CCN(CC=C)CCOc1ccccc1[N+](=O)[O-] -5.8%
Cc1ccc(C(c2nnnn2CS(=O)(=O)c2ccc(C)cc2)N2CCC(C(N)=O)CC2)cc1 (stereo not given) -22.9%
CCCCC(CC)CNC(=O)C(=O)C1C(=O)Nc2ccccc21 (stereo not given) -10.1%
O=C(Nn1cnc2ccccc2c1=O)c1ccc([N+](=O)[O-])cc1Cl -17%
COc1ccc(F)c(-c2nc(CN3CCC(c4ccccc4)CC3)c(C)o2)c1 -28.7%
O=[n+]1c2c(n([O-])c3cc(Br)ccc31)CCC2 8.3%
COCCCNCCOCCOc1ccc(Cl)cc1Br -28.3%
CCOC(=O)c1sc(=NC(=O)/C=C/c2cccs2)n(C)c1C -26.1%
COC(=O)C(=Nc1ccccc1)/C(C(=O)C(=O)N(C)c1ccccc1)=C(\O)c1ccc(Cl)cc1 -20.7%
O=c1[nH]c2cccnc2n(CCNc2ncc(C(F)(F)F)cc2Cl)c1=O -0.32%
COc1ccc(NC(=S)Nc2ccccc2Cl)cn1 -66.9%
Cc1cc(C)n(-c2nnc(N3CCN(c4ccccc4)CC3)nn2)n1 1.97%
Oc1ccc(-c2nncn2-c2ccccc2)cc1 -13.7%
Cc1ccc(-n2c(C)cc(C(=O)CN3C(=O)C(=O)N(C4CCCC4)C3=O)c2C)cc1 -16.5%
Cc1ccc(NC(=O)c2oc3ccccc3c2C)c([N+](=O)[O-])c1 7.01%
COc1ccc(C2CC(=O)n3c(nc4ccccc43)S2)cc1OC (stereo not given) -0.21%
CCCCN(C(=O)/C=C/c1ccco1)c1c(N)n(CC(C)C)c(=O)[nH]c1=O 7.93%
COc1ccc(-n2nnnc2SCC(=O)NCc2cccs2)cc1 12.9%
O=C(Nc1ccnc(-c2ccncc2)n1)c1cccs1 -27.2%
Cn1c(SCC(=O)Nc2ccc(Br)cc2F)nnc1-c1ccco1 -23.6%
COC(=O)C1=C(C)N(C)C(=O)NC1c1ccc([N+](=O)[O-])o1 (stereo not given) 4.38%
COc1ccc(NC(=O)CCNS(=O)(=O)c2ccc3c(c2)c(=O)n(C)c(=O)n3C)cc1OC -38.9%
Cc1ccc(CN2CCN(Cc3ccc4ncccc4c3)CC2CCO)cc1 (stereo not given) -11.2%
Cn1cccc1C(C#N)c1ccccc1C#N (stereo not given) 20.5%
CCOC(=O)c1sc(NC(=O)CSc2nnc(-c3ccco3)o2)c(C(=O)OCC)c1C -40.2%
CC(C)C(c1nnnn1CCc1ccccc1)N1CCN(C(=O)c2ccco2)CC1 (stereo not given) 20.3%
COc1ccccc1CNC(=O)c1cc(=O)c2ccccc2o1 6.95%
Cc1ccc(C(=O)NC(=S)Nc2ccc(N3CCOCC3)cc2)cc1 2.01%
COc1ccc(Sc2nc(-c3ccccc3)ncc2OC)cc1 -16.9%
CC1COc2ccccc2N1S(=O)(=O)c1ccccc1 (stereo not given) 10%
O=C(N/N=C/c1cc2c(cc1Br)OCO2)C1COc2ccccc2O1 (stereo not given) -17.4%
C(=N/N1CCN(c2ccccc2)CC1)/c1cccs1 -23.6%
CCN(C(=O)CN1CCN(Cc2ccccc2)CC1)c1c(N)n(Cc2ccccc2)c(=O)[nH]c1=O -54.5%
CC(=O)N1CCN(S(=O)(=O)c2c(F)cc(F)c(Cl)c2F)CC1 -26.7%
CCCC(C)C(=O)NCc1ccncc1 (stereo not given) 0.76%
Cc1ccc(N2CCN(C3=NC(=O)/C(=C\c4cccs4)S3)CC2)cc1 -36.9%
CSc1nc(C)cc(SC(C(C)=O)C(=O)Nc2ccccc2)n1 (stereo not given) -11.9%
Cc1cc(C)nc(SCC(=O)N(C)C)n1 0.21%
COc1ccc(S(=O)(=O)N2CCN(C(=O)c3cc(C)oc3C)CC2)cc1 -37.8%
O=C(CSc1nc2ccccc2c(=O)n1CCCO)N1CCc2ccccc21 -7.95%
Cc1ccc(C(=O)N/C(=C\c2cccs2)C(=O)NCCc2ccccn2)cc1C -0.32%
Cc1cc(C)c2c(c1)c(C)cc1nnc(SCC(=O)NCc3ccco3)n12 9.01%
COc1cc(C=O)c(Br)cc1OCC(=O)NCc1ccccc1 -19%
CN1CCN(CCCCOc2ccccc2-c2ccccc2)CC1 -23.6%
CCC(C)CN1CCC(CO)(Cc2ccccc2Cl)CC1 (stereo not given) -16.5%
O=C1c2ccccc2NC(c2ccccn2)N1NS(=O)(=O)c1ccccc1 (stereo not given) 12.1%
COc1ccc(OCC(=O)Nc2ccc(N3CCC(C)CC3)cc2)cc1 -61.5%
Cc1occc1C(=O)N1CCCc2ccccc21 19.4%
O=C(Cn1nnc2ccccc2c1=O)NCc1ccc(Cl)cc1 -24.9%
CC1CCCC(C)N1/N=C/c1ccccc1OC(F)F (stereo not given) 0.15%
CN(C)CC(C)(C)CNC(=O)c1cc(Br)cc(Br)c1O 0.11%
O=C(O)CCCCOn1ccnc1 2.16%
COc1ccc(CCNC(=O)CC2SC(=Nc3cc(C)cc(C)c3)NC2=O)cc1OC (stereo not given) -40.4%
OCCNCCCCOc1ccccc1F -13.2%
CC1CCC2(CC1)NC(=O)N(Cc1nnc(-c3cccs3)o1)C2=O (stereo not given) -9.64%
CCOC(=O)C(C)n1cnc2sc(C)c(C)c2c1=O (stereo not given) 23.1%
COc1ccc(NC(=O)CN2C(=O)CSC2=O)cc1 -1.6%
CCCNC(=S)N1CCCC(c2nc3ccccc3[nH]2)C1 (stereo not given) -49%
Cc1ccc(OCC(=O)Nc2ccc(S(=O)(=O)Nc3ccccn3)cc2)cc1 -18.7%
CCOC(=O)COc1ccc([N+](=O)[O-])cc1 7.8%
CCNC(=S)NNC(=O)c1ccc2ncccc2c1 9.15%
O=c1cc(O)c(-c2cccc(C(F)(F)F)c2)c(Cl)[nH]1 14.3%
COc1ccc(Cn2c(=O)cc(C)[nH]c2=S)cc1 5.51%
CCNC(=S)NNC(=O)C1CCN(Cc2ccccc2)CC1 -1.82%
CC(=O)Nc1nc(N(C)C)nc(N(C)C)n1 13.8%
Cc1cc(OC(=O)c2ccccc2)c([N+](=O)[O-])c(=O)[nH]1 -11.2%
CC(=O)C1(C)N(O)C(C)(C)C(c2cccs2)=[N+]1[O-] (stereo not given) -15.7%
CC(=O)c1cnc(-c2ccccc2)s1 -23.3%
Cc1cccc(NC(=O)CN2C(=O)CNC2=O)c1 -1.87%
COc1cccc(CNC(=O)c2n[nH]c3ccccc23)c1 21.4%
COCc1ccc(C(=O)N2CCc3c([nH]c4ccccc34)C2c2ccccn2)s1 (stereo not given) 4.79%
CCN(CCCNC(=O)CCn1c(=O)[nH]c2ccsc2c1=O)c1ccccc1 -8.13%

inhibition, active:
Cc1ccc(N2CCN(/N=C/c3cccs3)CC2)cc1 58.4%
C=CCn1c(=O)c2ccccc2n2c(SCC(=O)N3CCCc4ccccc43)nnc12 80.1%
COc1ccc(C2N=C(N)N=C(N)N2c2ccccc2)cc1OC (stereo not given) 62.9%
COc1ccc(Cc2nnc(NC(=O)Cc3cccs3)s2)cc1 83.6%
Cn1c(=O)cc(OCCCC(=O)N2CCN(Cc3ccc4c(c3)OCO4)CC2)c2ccccc21 52.1%
CC(=O)Nc1ccccc1Sc1ccc2c3c(cccc13)C(=O)N(c1ccc(C)cc1)C2=O 62.1%
Cc1cc(C)n2nc(C(=O)N(C)C(c3ccccc3)c3ccccc3)nc2n1 45.1%
CC(=O)c1ccc(NC(=O)Nc2ccc([N+](=O)[O-])cc2C)cc1 70.8%
CCOC(=O)c1c(NC(=O)CSc2nnc(CNc3ccc(C)cc3C)o2)sc(C)c1C 74.5%
COc1ccc2c(c1OC)C(=O)OC2c1c(O)nc(SC)n(-c2ccccc2)c1=O (stereo not given) 95%
O=S(=O)(/N=C(/Nc1ccccc1)c1ccccc1)c1cccs1 68.3%
COc1ccc(CS(=O)/C(Cl)=C(/Cl)C(=O)Nc2ccc(OC)nc2)cc1 (stereo not given) 99.4%
CCn1c(SCC(=O)NCc2ccco2)nnc1-c1ccc(N)cc1 69.4%
OCCNCCOc1ccc(Cl)c(Cl)c1 75.2%
CC(=O)Oc1cccc(N2C(=O)C3CC=C(Cl)CC3C2=O)c1 (stereo not given) 64.7%
